Results filed as inconclusive are left out. A number with no mark means an inactive call. Calls follow the shape of the full dose curve.
Assay: Validation screen for inhibitors of Lassa infection (AID 463096)
Conditions: Lassa virus infection, cell-based; series mostly up to 46.1 µM; activity change, negative = inhibition: at the top concentration
% is scaled to controls: 0 for no effect and ±100 for the full control effect.

| SMILES | activity change, negative = inhibition |
| --- | --- |
| C[C@]12CCC(=O)C=C1CC[C@@H]1C2[C@@H](O)C[C@@]2(C)[C@H]1CC[C@]2(O)C(=O)CO (stereo partly drawn) | 2.56% |
| N#CC(Cc1ccc(O)c(O)c1)C(=O)N1CCc2ccccc21 (stereo not drawn) | -21% |
| CN(C)C1C(=O)C(C(N)=O)=C(O)[C@@]2(O)C(=O)C3=C(O)c4c(O)ccc(Cl)c4[C@@H](O)C3C[C@@H]12 (stereo partly drawn) | -8.59% |
| O=C(NCCNCC(O)COc1ccc(O)cc1)N1CCOCC1 (stereo not drawn) | -0.91% |
| CCCCCCCCCCCCCCC/C=C/[C@@H](O)[C@H](NC(=O)CCCCCCCCCCCCC)OC (tested in a mixture with another compound) | 7.83% |
| CCCCOC(=O)NS(=O)(=O)c1sc(CC(C)C)cc1-c1ccc(Cn2c(CC)nc3c(C)cc(C)nc32)cc1 | -40.4% |
| CNC(=O)[C@H]1O[C@@H](n2cnc3c(NCc4ccc(N)cc4)ncnc32)[C@H](O)[C@H]1O | -16.8% |
| [N-]=[N+]=Nc1ccc(C(=O)CSC[C@H](NC(=O)CC[C@H](N)C(=O)O)C(=O)NCC(=O)O)cc1 | -15.9% |
| Nc1nc(Cl)nc2c1ncn2[C@@H]1O[C@H](CO)[C@H](O)[C@H]1O | -10.4% |
| Nc1nc(Nc2ccccc2)nc2c1ncn2[C@@H]1O[C@H](CO)[C@H](O)[C@H]1O | 0.0139% |
| OC[C@H]1O[C@@H](n2cnc3c(N[C@H]4CC5CCC4C5)ncnc32)[C@H](O)[C@@H]1O (stereo partly drawn) | 8.36% |
| Cc1ccc(OCC(O)C(C)NC(C)C)c2c1CCC2 (stereo not drawn) | -36.8% |
| NCC1OC(O[C@@H]2[C@H](O)[C@@H](OC3C(O)C(N)CC(N)C3OC3OC(CO)C(O)C(O)C3N)O[C@@H]2CO)C(N)C(O)C1O (stereo partly drawn) | -13.2% |
